Our source for the INHIBITION values is ChEMBL document CHEMBL4513216, “Probing the Open Global Health Chemical Diversity Library for Multistage-Active Starting Points for Next-Generation Antimalarials” (ACS Infect Dis, 2020).

Among all 68,000 compounds or so, about 2,700 (4%) showed an effect of 50% or more. The entries come from a sample that favours strong results as a whole.

This assay relates to Plasmodium berghei. In words: Screen against P. berghei liver stage (PbLuc), transformed with Luciferase, at 2uM. It is filed as functional, HepG2. To be noted: tested at 2 uM.
Regarding `COc1ncnc2c1CCN(C(=O)NCc1cccnc1)CC2`, the INHIBITION amounted to 46.02%.

Take `CCOc1ncnc2c1CCN(c1cc(C(F)(F)F)ncn1)CC2`: the INHIBITION amounted to -17.38%.

For `Cc1nc2[nH]cnc(NCCN3CCOCC3)c-2n1`, the INHIBITION came out at -7.81%.

`Cn1c(CN2CCC(OCc3cccnc3)CC2)cc2ccccc21`: the INHIBITION is reported as 29.36%.

As to `COc1ccc(CNCc2cn(C)nc2C)cc1`, the INHIBITION is reported as 51.32%.

Take `O=C1CC(NS(=O)(=O)c2ccc(Cl)cc2)CN1` (stereo not given): the INHIBITION turned out to be 87.53%.

Regarding `CS(=O)(=O)N1CCO[C@@H]2CN(C(=O)Cc3cccs3)CC[C@@H]2C1`, the INHIBITION amounted to 20.87%.

Regarding `Fc1cccc(-c2nnn3c2COCC(CNCc2nccs2)C3)c1` (stereo not given), the INHIBITION is given as 3.18%.

In the case of `Cc1cccc(COC[C@@]23CCC[C@@H]2CN(S(=O)(=O)N(C)C)C3)n1`, the INHIBITION was 31.96%.

`O=C(CN1CCc2cncnc2C1)NCCOc1cccc(Cl)c1`: the INHIBITION came out at 29.54%.

Turning to `CC(C)Nc1ncc(-c2csc(NC(=O)C[C@H]3COCCN3)n2)cn1`, the INHIBITION was 22.1%.

For the compound `CCS(=O)(=O)c1ccc(N2CCC(N)CC2)cc1`, the INHIBITION is recorded as 67.9%.

In the case of `CN(C)c1ccc(C(CNS(=O)(=O)c2cccs2)N2CCCC2)cc1` (stereo not given), the INHIBITION stood at 14.19%.

`CCOc1ccccc1C(CC(=O)Nc1ccccc1)NC(C)=O` (stereo not given): the INHIBITION is listed as 23.45%.

Turning to `CCNC(=O)CNC(=O)c1nc(C2CC2)n(-c2ccccc2Cl)n1`, the INHIBITION is reported as 13.01%.

Turning to `CN1CCc2cc(C(=O)N(C)C)c(NCC3CC3)nc2CC1`, the INHIBITION is recorded as 23.97%.

`COc1ncccc1C(=O)N1CCC(Nc2ccc(C)nn2)CC1`: the INHIBITION is recorded as 62.13%.

For the compound `CCS(=O)(=O)NCc1nc(C)cc(N2CCCCC2)n1`, the INHIBITION was found to be 19.12%.

Take `COCC(=O)N1CCCCC1c1ccnc(Nc2ncc(C)s2)n1` (stereo not given): the INHIBITION is given as 60.74%.

For `CCc1cc(N2CCC(n3cc(C(=O)NC4CC4)nn3)CC2)ncn1`, the INHIBITION was determined as 52.66%.

For the compound `COCCCN1CCCN(C(C)C(=O)Nc2cccc(I)c2)CC1` (stereo not given), the INHIBITION is 42.76%.

On to `CN1CCc2[nH]cnc2C12CCN(Cc1ccc(S(C)(=O)=O)cc1)CC2`, for which the INHIBITION amounted to 18.54%.

On to `Cn1cc(CN2CCC3(CCN(c4cnn(C)c4)C3=O)C2)cn1` (stereo not given), for which the INHIBITION is 13.61%.

On to `Cc1ncc(C(=O)N2CCCC2(C)C(=O)N2CCOCC2)c(C)n1` (stereo not given), for which the INHIBITION was determined as -14.73%.

Regarding `Cc1ccc(-c2noc(CN3CCC(N4CCNC4=O)CC3)n2)cc1`, the INHIBITION is reported as 9.17%.

With `CS(=O)(=O)NCc1ncn2c1CN(CCN1CCCC1)CCC2`, the INHIBITION is given as 10.64%.

As for `CN(C(=O)c1ccc(C#N)cc1)c1nnc(C2CCOC2)s1` (stereo not given), the INHIBITION is recorded as -7.22%.

For the compound `Fc1cnc(N2CCOC3(CCN(Cc4ccsc4)CC3)C2)nc1`, the INHIBITION is listed as -35.12%.

For `CCSc1cc(C(=O)NCc2ccc(C(=O)NC)cc2)ccn1`, the INHIBITION turned out to be 19.48%.

Take `O=C(C1CCCOC1)N1CCCc2ccccc21` (stereo not given): the INHIBITION is reported as 53.29%.

For `CCn1nccc1CNC(=O)C1CCCCC1`, the INHIBITION was -39.57%.

`Cc1nn(C)cc1CNCc1ccc(N(C)C)cc1`: the INHIBITION is on record as 8.09%.

`CN(Cc1ccncc1)C1CC2(CCN(c3ncccn3)CC2)C1`: the INHIBITION worked out at 36.48%.

With `O=S(=O)(CCNC1CCc2ncnn2C1)c1ccccc1` (stereo not given), the INHIBITION is recorded as 11.18%.

For the compound `Cc1ccc(F)cc1S(=O)(=O)NCc1cccc(C(=O)N2CCCC2)c1`, the INHIBITION came to 33.8%.

As for `Cc1cn(Cc2ccc(F)c(F)c2)nc1N`, the INHIBITION is recorded as 17.69%.

`CN(Cc1ccccc1)C(=O)[C@@H]1Cc2[nH]cnc2CN1C`: the INHIBITION is listed as 4.59%.

For `O=c1[nH]c2cc3c(cc2cc1CN1CCCC1c1ccccn1)OCO3` (stereo not given), the INHIBITION was -8.01%.

Take `Cc1cc(N2CCOC(C)(C(=O)N(C)C)C2)ncn1` (stereo not given): the INHIBITION was found to be 58.29%.

Consider `COCCNC(=O)C(C)n1nc(-c2ccc(C)o2)cc(N)c1=O` (stereo not given), for which the INHIBITION was -21.09%.

Regarding `COc1cn(-c2ccccc2)nc1C(=O)NCCCN1CCCC(C)C1` (stereo not given), the INHIBITION was 20.11%.

On to `O=C(Cc1cccnc1)NCCSc1ccccc1F`, for which the INHIBITION came out at -10.89%.

Consider `CSc1ccccc1C(=O)N(C)Cc1nncn1C(C)C`, for which the INHIBITION was determined as 36.79%.

Consider `CC(C(=O)NCCOc1cccc(Cl)c1)n1cncn1` (stereo not given), for which the INHIBITION came to 56.67%.

With `Nc1nnc(Cn2nnc(-c3ccccc3F)n2)s1`, the INHIBITION is 39.58%.

Take `Cc1cccc(CN2CC[C@@H]3[C@@H]2CCN3C(=O)c2ccno2)n1`: the INHIBITION stood at 51.94%.

On to `Cn1cnnc1C1CCCN(c2nc3ccccc3o2)C1` (stereo not given), for which the INHIBITION is on record as 44.25%.

In the case of `COC(=O)C(C)(C)NC(=O)C1CC(=O)N(CC(C)C)C1` (stereo not given), the INHIBITION is on record as 49.16%.

As for `Cc1cccc(-c2ncc(CNC(C)CO)cn2)c1` (stereo not given), the INHIBITION is -53.16%.

For the compound `COc1ncccc1NC(=O)N(Cc1ccco1)C1CC1`, the INHIBITION was found to be 20.93%.
